We go through seven molecules from PubChem BioAssay.

Calls of active or inactive are those of the source. Unless noted, the rule behind the calls is not given here.

Assay [1] relates to Wnt5a (protein binding on small-molecule microarray). The assay can be described thus: small molecules binding Wnt5a protein – biophysical, small-molecule microarray, 635/667 nm fluorescence, primary screen (AID 1142).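 Note: fluorescence read at 667 nm with signal to noise per printed feature.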 Conditions: 635 nm fluorescence, higher = more signal.
Assay [2] in a line: ATP-based viability of Huh7 replicon cells – cell-based, CellTiter-Glo luminescence, basal, 48 h, cytotoxicity control for HCV replication inhibitor project, primary screen (AID 1143).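 Note: Huh7 hepatoma cells carrying a hepatitis C replication reporter with no stimulus; test concentration not given here.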 Conditions: higher = more signal, called active from +8 up or from −8 down.
Assay [3] in a line: Pseudomonas biofilm growth suppression – PAO1 strain, BacTiter-Glo luminescence, LB-PBS, primary screen (AID 1144). Conditions: P. aeruginosa PAO1 biofilm, 12 h, higher = more signal.
The nature of assay [4]: basal CRE-LacZ reporter activity in PC12 – cell-based, unstimulated, primary screen (AID 1145). The settings on record: no forskolin, luminescence, 4.5 h, higher = more signal, called active from +8 up or from −8 down.
A short description of assay [5]: forskolin-driven CRE-LacZ activity in PC12 – cell-based, CRE-LacZ reporter, forskolin-stimulated, primary screen (AID 1146).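 Note: PC12 cells with 6xCRE LacZ reporter stimulated by forskolin 10 µM; beta-galactosidase reporter signal reflecting CREB driven transcription.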 Conditions: luminescence, 4.5 h, higher = more signal, called active from +8 up or from −8 down.
Assay [6] has as its target Streptavidin (Streptomyces avidinii) (UniProt P22629). The experiment in a line: compounds binding control protein streptavidin – biophysical, small-molecule microarray, 635/667 nm fluorescence, artefact control for SMM compound annotation, primary screen (AID 1147).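 Note: signal reflects streptavidin binding to arrayed compounds as a control protein.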 The settings on record: higher = more signal.
The nature of assay [7]: probe aInhba binding on compound microarray – biochemical, small-molecule microarray, 635/667 nm fluorescence, primary screen (AID 1148).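 Note: score merges 667nm spot fluorescence with signal-to-noise for antibody binding to printed compounds.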 Conditions: higher = more signal.
Assay [8] deals with Torsin-1A (Homo sapiens) (UniProt O14656). The experiment in a line: TOR1A wild-type binding on microarray – cell lysate, small-molecule microarray, lysate, 635/667 nm, primary screen (AID 1149). The settings on record: COS7 hTOR1A-WT lysate, 635 nm fluorescence, higher = more signal.
For assay [9] the target is unchanged. The experiment in a line: torsin A mutant lysate binding on microarrays – cell lysate, small-molecule microarray, COS7 lysate, 635/667 nm fluorescence, primary screen (AID 1150).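 Note: score pools 667 nm emission and signal to noise measuring lysate protein binding.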 Conditions: COS7 hTOR1A mutant lysate, 635 nm fluorescence, higher = more signal.
Assay [10] has as its system Sonic hedgehog protein (Shh). The assay can be described thus: Sonic hedgehog microarray binding compounds – biochemical, small-molecule microarray, 635/667 nm fluorescence, primary screen (AID 1151).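 Note: Shh protein binding to compounds spotted on small-molecule microarray slides; score combines spot fluorescence intensity with signal-to-noise across triplicate slides.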 Conditions: 635 nm fluorescence, higher = more signal.
A short description of assay [11]: optical density shifts of acrAB sulA E. coli – strain DRC41, OD650, 48 h, E. coli filamentation inducer project, primary screen (AID 1152).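 Note: E. coli MC1000 strain DRC41 lacking acrAB efflux pump and sulA.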 The settings on record: higher = more signal, called active from +8 up or from −8 down.
Assay [12] is described as follows: probe aLefty1 binding on compound microarray – biochemical, small-molecule microarray, 635/667 nm fluorescence, primary screen (AID 1153).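 Note: score merges spot fluorescence with signal-to-noise ratio from the scanned slide images.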 Conditions: higher = more signal.
The nature of assay [13]: plasmodial surface anion channel blockers, osmotic lysis – cell-based, P. falciparum Indochina, OD700, 1 h, primary screen (AID 1154). Conditions: P. falciparum Indochina infected RBC osmotic lysis, higher = more signal, called active from +8 up or from −8 down.
Assay [14] is described as follows: plasmodial surface anion channel blockers, osmotic lysis – cell-based, P. falciparum Indochina, OD700, 2 h, primary screen (AID 1155).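 Note: lysis reports solute entry through the parasite surface anion channel PSAC.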 Conditions: P. falciparum Indochina infected erythrocytes, higher = more signal, called active from +8 up or from −8 down.
Assay [15] is described as follows: changes in parasitized red cell lysis, either direction – P. falciparum Indochina, OD700, 3 h, PSAC antagonist project, primary screen (AID 1156). The settings on record: P. falciparum-infected erythrocytes, osmotic lysis, higher = more signal, called active from +8 up or from −8 down.
The nature of assay [16]: plasmodial surface anion channel blockers, osmotic lysis – cell-based, P. falciparum Indochina, OD700, 18 h, primary screen (AID 1157). Conditions: P. falciparum Indochina infected erythrocytes, osmotic lysis OD700, 18 h; higher = more signal, called active from +8 up or from −8 down.
Assay [17] can be described thus: S6 kinase pathway phospho-S6 level changes – cell-based, A549, cytoblot, luminescence, serum-stimulated, primary screen (AID 1158).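 Note: serum-stimulated A549 lung adenocarcinoma cells; signal is phosphorylated S6 detected by cytoblot immunostaining with HRP secondary.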 Conditions: 5 h, higher = more signal.
In assay [18] the target is NADPH oxidase 2 (Homo sapiens) (UniProt P04839). The experiment in a line: compounds shifting NOX2 Amplex Red fluorescence – cell-based, HEK293-NOX2, PMA-stimulated, NOX inhibitor project, primary screen (AID 1159). Note: test concentration not given here. The settings on record: 45 min, higher = more signal, called active from +8 up or from −8 down.
The target in assay [19] is NADPH oxidase 4 (Homo sapiens) (UniProt Q9NPH5). The assay can be described thus: compounds shifting NOX4 Amplex Red fluorescence – cell-based, HEK293-NOX4, tetracycline-induced, NOX inhibitor project, primary screen (AID 1160). Conditions: HEK293-NOX4, Amplex Red H2O2 fluorescence, 45 min; higher = more signal, called active from +8 up or from −8 down.
Assay [20] addresses NADPH oxidase 5 (Homo sapiens) (UniProt Q96PH1). The assay can be described thus: compounds shifting NOX5 Amplex Red fluorescence – cell-based, HEK293-NOX5, NOX inhibitor project, primary screen (AID 1161). The settings on record: HEK293-NOX5, ionomycin, 45 min, higher = more signal.

Sequence of NADPH oxidase 2 (Homo sapiens) (P04839 whole entry, looked up): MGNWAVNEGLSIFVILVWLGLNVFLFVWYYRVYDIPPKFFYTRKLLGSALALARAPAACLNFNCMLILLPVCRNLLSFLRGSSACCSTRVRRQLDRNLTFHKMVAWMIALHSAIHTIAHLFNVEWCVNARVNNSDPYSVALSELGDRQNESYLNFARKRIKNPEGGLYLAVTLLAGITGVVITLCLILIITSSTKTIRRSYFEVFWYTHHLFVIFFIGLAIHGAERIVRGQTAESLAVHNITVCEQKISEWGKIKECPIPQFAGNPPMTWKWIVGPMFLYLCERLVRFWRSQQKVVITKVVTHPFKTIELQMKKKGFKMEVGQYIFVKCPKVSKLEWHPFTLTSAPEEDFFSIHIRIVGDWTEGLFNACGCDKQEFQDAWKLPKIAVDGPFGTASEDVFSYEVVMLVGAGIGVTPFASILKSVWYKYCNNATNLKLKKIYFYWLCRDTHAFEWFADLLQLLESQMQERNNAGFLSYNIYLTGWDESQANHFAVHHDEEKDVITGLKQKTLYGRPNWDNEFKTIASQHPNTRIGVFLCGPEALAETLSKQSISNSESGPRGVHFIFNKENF
Sequence of Streptavidin (Streptomyces avidinii) (P22629 whole entry, looked up): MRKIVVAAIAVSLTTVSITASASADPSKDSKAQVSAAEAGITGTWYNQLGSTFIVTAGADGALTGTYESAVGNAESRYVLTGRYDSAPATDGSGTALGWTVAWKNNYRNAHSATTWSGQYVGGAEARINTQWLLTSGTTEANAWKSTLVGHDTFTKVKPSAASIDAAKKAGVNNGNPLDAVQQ
Sequence of Torsin-1A (Homo sapiens) (O14656 whole entry, looked up): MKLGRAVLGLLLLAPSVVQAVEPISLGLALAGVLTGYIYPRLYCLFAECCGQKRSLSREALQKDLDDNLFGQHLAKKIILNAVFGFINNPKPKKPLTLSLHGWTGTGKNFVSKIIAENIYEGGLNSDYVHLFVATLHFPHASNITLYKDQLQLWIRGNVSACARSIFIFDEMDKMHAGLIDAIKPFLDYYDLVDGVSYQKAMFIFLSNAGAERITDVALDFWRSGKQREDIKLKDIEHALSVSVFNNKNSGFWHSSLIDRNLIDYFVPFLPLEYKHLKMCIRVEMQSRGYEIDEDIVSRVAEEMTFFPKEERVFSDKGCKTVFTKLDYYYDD
Sequence of NADPH oxidase 5 (Homo sapiens) (Q96PH1 whole entry, looked up): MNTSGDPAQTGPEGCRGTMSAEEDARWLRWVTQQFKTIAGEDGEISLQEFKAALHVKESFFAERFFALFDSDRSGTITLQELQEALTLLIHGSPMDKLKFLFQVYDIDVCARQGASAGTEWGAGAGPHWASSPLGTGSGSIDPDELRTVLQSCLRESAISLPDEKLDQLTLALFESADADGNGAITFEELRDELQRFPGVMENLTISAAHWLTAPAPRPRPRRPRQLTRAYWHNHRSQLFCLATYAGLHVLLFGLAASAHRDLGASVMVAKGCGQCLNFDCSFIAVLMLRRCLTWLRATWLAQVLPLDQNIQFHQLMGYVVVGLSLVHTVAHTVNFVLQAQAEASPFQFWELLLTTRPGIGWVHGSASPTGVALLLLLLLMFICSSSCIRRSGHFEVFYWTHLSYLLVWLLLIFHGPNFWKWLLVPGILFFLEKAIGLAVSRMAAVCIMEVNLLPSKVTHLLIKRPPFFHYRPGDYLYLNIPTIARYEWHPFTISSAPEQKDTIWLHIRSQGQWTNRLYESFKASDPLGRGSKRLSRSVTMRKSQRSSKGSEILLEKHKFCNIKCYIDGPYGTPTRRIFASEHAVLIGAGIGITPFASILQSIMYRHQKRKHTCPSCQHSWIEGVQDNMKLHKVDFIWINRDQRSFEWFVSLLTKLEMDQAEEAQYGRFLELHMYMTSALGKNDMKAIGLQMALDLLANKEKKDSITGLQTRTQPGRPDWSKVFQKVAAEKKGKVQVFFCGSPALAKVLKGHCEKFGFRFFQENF
Sequence of NADPH oxidase 4 (Homo sapiens) (Q9NPH5 whole entry, looked up): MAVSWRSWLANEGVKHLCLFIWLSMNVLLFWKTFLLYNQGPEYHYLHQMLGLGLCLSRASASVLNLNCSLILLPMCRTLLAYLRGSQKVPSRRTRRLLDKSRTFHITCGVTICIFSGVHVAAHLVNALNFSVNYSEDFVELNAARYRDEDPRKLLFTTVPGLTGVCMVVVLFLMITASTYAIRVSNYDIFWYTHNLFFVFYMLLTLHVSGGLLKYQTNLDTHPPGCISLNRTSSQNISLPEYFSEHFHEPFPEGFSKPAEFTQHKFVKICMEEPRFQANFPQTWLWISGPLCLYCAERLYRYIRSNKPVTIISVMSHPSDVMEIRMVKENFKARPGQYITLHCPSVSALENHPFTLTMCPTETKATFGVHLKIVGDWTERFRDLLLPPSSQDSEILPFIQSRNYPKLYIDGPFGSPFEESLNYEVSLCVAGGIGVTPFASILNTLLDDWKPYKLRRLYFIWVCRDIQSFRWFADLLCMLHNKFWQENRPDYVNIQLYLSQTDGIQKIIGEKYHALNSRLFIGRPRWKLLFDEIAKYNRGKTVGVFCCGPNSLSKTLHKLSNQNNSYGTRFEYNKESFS

For `Cc1ccc(-c2cccc(=O)o2)cc1`, the composite z-score is 0.796 in assay [1]; -0.317 in assay [6]; -0.0523 in assay [7]; -0.495 in assay [8]; -0.173 in [9]; -0.0613 in assay [10]. In addition, the composite z-score in assay [12] was -0.237. The z-score was -0.0525 (inactive) in [2]; 1.07 (inactive) in assay [3]; -0.322 (inactive) in assay [4]; 0.699 (inactive) in assay [5]; -0.418 (inactive) in assay [11]; 5.81 (inactive) in assay [13]. The z-score was 1.02 (inactive) in assay [14]; -0.657 (inactive) in assay [15]; 0.609 (inactive) in assay [16]; -0.102 in assay [17]; 0.498 (inactive) in [18]; -1.66 (inactive) in assay [19]. For the same molecule, the z-score in [20] came to 0.12.
Consider `O=C1N(CCS(=O)(=O)c2ccccc2)c2ccccc2[C@H]2OC(c3ccc(OCCCO)cc3)=N[C@@]12CCS(=O)(=O)c1ccccc1`, for which the composite z-score in assay [1] came out at 1.52; in [6], 0.842; in assay [7], 1.08; in [8], 0.766; in assay [9] it was 1.03; in [10] it was 1.66. Moreover, the composite z-score in assay [12] turned out to be 0.582. Further, the z-score in [2] was -1.61 (inactive); in [3], 1 (inactive); in [4], 3.35 (inactive); in assay [5], -0.168 (inactive); in assay [11] it was 0.401 (inactive); in assay [13], 28.2 (active). In addition, the z-score was 26.3 (active) in [14]; 3.35 (inactive) in [15]; 4.36 (inactive) in assay [16]; -0.357 in [17]; 1.76 (inactive) in assay [18]; 0.492 (inactive) in [19]. Further, the z-score in [20] was 1.46.
As to `CC1C=C(CCCO)C=C(C(=O)OCCS(C)(=O)=O)C(C(=O)OCCS(C)(=O)=O)=CN1Cc1cccc(OC(F)(F)F)c1` (stereo not given), the composite z-score in [1] is 0.0382; in assay [6], 1.28; in assay [7], 0.288; in assay [8], 0.887; in assay [9] it was 0.893; in assay [10], -0.0368. Further, the composite z-score in [12] is 0.304. For the same molecule, the z-score was -0.911 (inactive) in assay [2]; -0.846 (inactive) in [3]; -0.364 (inactive) in assay [4]; 0.56 (inactive) in assay [5]; -0.311 (inactive) in assay [11]; 1.81 (inactive) in assay [13]. Also, the z-score in [14] was 0.45 (inactive); in [15], 0.714 (inactive); in assay [16] it was 0.283 (inactive); in assay [17] it was 0.402; in assay [18], -1.97 (inactive); in assay [19], -0.729 (inactive). In addition, the z-score in [20] is -1.67.
For `COC(=O)C(CC#Cc1ccc2c(c1)[C@]1(C(=O)N2)[C@H](c2ccc(O)cc2)N2[C@H](c3ccccc3)[C@H](c3ccccc3)OC(=O)[C@H]2[C@@H]1C(=O)O)C(=O)OC`, the composite z-score in assay [1] is -0.198; in [6], -0.0974; in assay [7], -0.212; in [8] it was -0.295; in assay [9], 0.168; in [10], 0.262. The molecule further showed a composite z-score in [12] of 0.0315. The z-score in assay [2] is -0.627 (inactive); in assay [3] it was -0.191 (inactive); in assay [4] it was 0.389 (inactive); in [5] it was 0.416 (inactive); in assay [11], -1.42 (inactive); in assay [13], 0.489 (inactive). For the same molecule, the z-score was -0.18 (inactive) in assay [14]; -0.258 (inactive) in [15]; -0.367 (inactive) in assay [16]; -0.351 in assay [17]; 1.42 (inactive) in [18]; 0.0467 (inactive) in assay [19]. In addition, in assay [20], the z-score amounted to 1.29.
As for `CCOC(=O)C[C@H]1[C@H](OC(=O)c2cc3ccccc3oc2=O)[C@@H](NC(=O)c2ccc3ccccc3n2)c2cc(OCCCO)ccc2N1C(=O)c1ccc2ccccc2n1`, the composite z-score in [1] was 0.27; in assay [6] it was 0.617; in assay [7] it was 0.539; in [8] it was 0.916; in assay [9], 0.378; in assay [10] it was 1.46. Besides, in assay [12], the composite z-score stood at 0.174. Also, the z-score in [2] is -0.529 (inactive); in assay [3] it was 0.954 (inactive); in assay [4] it was 11.8 (active); in assay [5] it was -1.72 (inactive); in assay [11] it was 1.03 (inactive); in assay [13] it was 10.8 (active). The z-score in [14] is 1.56 (inactive); in [15], 1.25 (inactive); in assay [16], 0.647 (inactive); in assay [17], -0.112; in [18], 0.786 (inactive); in [19] it was 0.715 (inactive). The z-score in [20] was 2.28.
Take `O=C1c2ccccc2C(=O)C2CC([C@H]3Oc4ccccc4S(=O)(=O)N4CCC[C@@H]34)=CCC12` (stereo not given in full): the composite z-score in assay [1] was -0.0428; in [6], 0.161; in assay [7], -0.0471; in [8] it was 0.208; in [9], 0.402; in assay [10], -0.133. In addition, the composite z-score in [12] is -0.196. Moreover, the z-score in assay [2] is -3.06 (inactive); in assay [3], 0.618 (inactive); in assay [4], 6.12 (inactive); in assay [5], -1.59 (inactive); in [11] it was 1.03 (inactive); in assay [13] it was 8 (inactive). The z-score is 1.12 (inactive) in assay [14]; -0.0247 (inactive) in assay [15]; 0.696 (inactive) in [16]; 0.127 in [17]; 0.5 (inactive) in assay [18]; -3.1 (inactive) in assay [19]. Besides, the z-score in assay [20] is -0.779.
Regarding `C=CCC(OC(C)=O)[C@@H]1[C@@H](N(Cc2cc3ccccc3o2)C(=O)Cc2ccc(OC)cc2)c2cc(OCCCO)ccc2N1C(=O)c1ccc(-c2ccccc2)cc1` (stereo not given in full), the composite z-score was found to be 0.0628 in [1]; 0.215 in assay [6]; 0.105 in assay [7]; 0.176 in assay [8]; 0.262 in assay [9]; 0.0275 in [10]. The molecule also displayed a composite z-score in assay [12] of 0.143. For the same molecule, the z-score in assay [2] was -0.279 (inactive); in assay [3], -0.866 (inactive); in assay [4], 2.47 (inactive); in assay [5] it was -0.362 (inactive); in assay [11] it was 1.26 (inactive); in assay [13] it was 2.1 (inactive). Also, the z-score in [14] was 0.0881 (inactive); in assay [15], 0.821 (inactive); in assay [16] it was 0.432 (inactive); in assay [17], 0.78; in assay [18] it was 0.125 (inactive); in [19], -0.964 (inactive). For the same molecule, the z-score in assay [20] came to 1.56.
